# Shiga inhibitor – inhibitors of Shiga toxin in Vero cells; Vero cells, Shiga toxin protein synthesis inhibition reporter; actives 9.2% (n = 290,000); inhibition, % at 38.7 µM; in the data active = inhibition mostly above about 28%, no sharp cut-off; inactive = mostly below about 43%; note: 0% is about no effect
# RE007 growth inh – less growth of the S. pombe RE007 Vpr strain. S. pombe RE007 Vpr strain, BacTiter-Glo ATP luminescence, 24 h. Potency, µM (top dose mostly 92.2 µM), without a hit: top-dose activity change, negative = less growth, actives largely listed as inhibitors. actives 0.21% (n = 360,000). AID 651644; active = well fitted falling curve with a large enough effect; inconclusive = small, poorly fitted or top-dose-only effect; inactive = no such curve, though single readings can be large or run the other way; note: potency is the fitted concentration of half-maximal effect; % is set by controls: 0 for no effect and ±100 for the full control effect; nearly all actives have a fitted effect of over 50% in size
#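 Fission yeast strain RE007, carrying one chromosomally integrated HIV-1 vpr copy, was seeded at OD 0.01 in PMG+AL medium with 23 nL pinned compound. After 24 h at 30 °C and 99% humidity, viability was read by BacTiter-Glo luminescence.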
# Cycloheximide cs – counter-screen hit for Shiga toxin inhibitors, cycloheximide; AID 2314; cell reporter, cycloheximide protein synthesis inhibition counterscreen; actives 12% (n = 300,000); max response, %; in the data active = max response mostly above about 13%, no sharp cut-off; inactive = mostly below about 14%; note: read at 38.3 µM for the half of the compounds with a filed dose; 0% is about no effect
# TbPYK inhibitor – blocks Trypanosoma brucei pyruvate kinase; Q57TT1; TbPYK enzyme, Kinase-Glo Plus ATP luminescence, 45 min; Potency, µM (doses to about 76.8 µM), without a hit: top-dose activity, negative = inhibition, usual class: inhibitors; actives 0.12% (n = 410,000); AID 624173; note: potency is the fitted concentration of half-maximal effect; % is set by controls: 0 for no effect and ±100 for the full control effect; nearly all actives have a fitted effect of over 50% in size
#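 In this concentration-response screen, enzyme-free wells defined baseline while DMSO plates tracked drift. Each reaction combined TbPYK, substrate, compound and 130 uM ADP for 45 min at room temperature. Kinase-Glo Plus luminescence gave the signal.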
# Giardia FBPA inh – Giardia lamblia aldolase inhibition | A8B2U2 | purified Giardia FBPA | Potency, µM (doses to about 59.6 µM), without a hit: at the top dose activity, negative = inhibition, most hits filed as inhibitors | actives 0.71% (n = 290,000) | AID 2451; note: potency is the fitted concentration of half-maximal effect; % is set by controls: 0 for no effect and ±100 for the full control effect; nearly all actives have a fitted effect of over 55% in size
# Target sequence (A8B2U2 whole entry, looked up): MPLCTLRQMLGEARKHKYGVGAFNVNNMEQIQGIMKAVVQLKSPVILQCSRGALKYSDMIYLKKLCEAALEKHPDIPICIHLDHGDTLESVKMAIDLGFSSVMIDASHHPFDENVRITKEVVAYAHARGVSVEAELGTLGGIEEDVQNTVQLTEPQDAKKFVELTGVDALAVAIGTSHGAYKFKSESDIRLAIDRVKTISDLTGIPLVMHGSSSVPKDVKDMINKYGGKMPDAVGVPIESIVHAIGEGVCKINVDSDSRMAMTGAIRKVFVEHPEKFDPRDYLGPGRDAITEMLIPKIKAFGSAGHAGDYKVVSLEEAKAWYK
#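 40 nM FBPA preincubated 10 min at RT with compound (up to 57.5 uM final), then substrate plus GAPDH/TPI/NAD/arsenate coupling and diaphorase/resazurin added. Fluorescence read after 20 min at RT, 525/598 nm.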
# LmPK inh – LmPK (Leishmania mexicana) enzyme inhibition; Potency, µM (doses to about 57.5 µM), for the others: top-dose activity change, negative = inhibition, actives largely listed as inhibitors; AID 1721; actives 0.37% (n = 290,000); purified LmPK, Kinase-Glo ATP luminescence, 1 h; note: potency is the fitted concentration of half-maximal effect; % is set by controls: 0 for no effect and ±100 for the full control effect
#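 Kinase-Glo luminescence read after 1 h RT reaction of 0.1 nM LmPK with 0.5 mM PEP and 0.1 mM ADP. Activity scaled between uninhibited and enzyme-free controls.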
# Numbers without * were called inactive; ? = inconclusive; / = not tested or not shown; + = active, no number; ! = not active in a repeat. The entries come from a sample that favours hits as a whole. Unless noted, calls come from the whole dose curve; as a rule, active = well fitted curve in the direction sought with a large enough effect; inconclusive = small, poorly fitted or top-dose-only effect, or another doubt; inactive = no such curve, though single readings can be large; an effect the other way counts as inactive or inconclusive.
SMILES,Shiga inhibitor,RE007 growth inh,Cycloheximide cs,TbPYK inhibitor,Giardia FBPA inh,LmPK inh
Cc1ccc(CNC(=O)CC2(CC3=NS(=O)(=O)c4ccccc4N3)CCCC2)cc1,18,-2%,8.5*,-1%,8%,-2%
COC(=O)c1sc(N2C(=O)C(O)=C(C(=O)c3ccc(C)o3)C2c2ccc(OC)c(OC)c2)nc1C (centres undefined),4,-12%,-4,3%,/,0%
Cc1ccc(OCC(=O)NNC(=O)c2ccco2)c(C)c1,14,5%,14*,1%,-7%,-1%
Cc1ccc(-c2nnn(CCC(=O)NC3CCCC3)n2)cc1,32,14%,17*,-3%,-10%,2%
Cc1ccc(C(=O)N2CCN(c3cccc(C)c3C)CC2)cc1S(=O)(=O)N1CCOCC1,/,2%,/,-8%,/,/
NC(=O)CSc1ncc2c(n1)-c1ccccc1N(Cc1cccc(F)c1)S2(=O)=O,/,/,/,3%,/,/
COC(=O)N1CCC2(CCN(C(=O)Nc3ccc(OC)cc3)CC2)CC1,/,/,/,-6%,-10%,/
COc1ccc(C(=O)Nc2ccc(NC(=O)c3cccs3)cn2)cc1,43,11%,20*,-1%,?,-8%
CC(=O)c1cnc2cc(-c3ccc(Cl)cc3)nn2c1C,56*,-1%,21*,-5%,5%,3%
Clc1ccc2nc(-c3ccc(Cl)nc3)[nH]c2c1,53*,-1%,24*,-15%,-21%,-2%
Cc1ccc(N/N=C2\CS(=O)(=O)N(C)c3ccsc32)cc1,66*,-15%,51*,-2%,11%,2%
O=C(N[C@@H](Cc1c[nH]c2ccccc12)C(=O)NC1CC1)c1ccccc1Cl,28,11%,47*,3%,-3%,-6%
COc1cccc(OC)c1OCCCOc1cccc2cccnc12,127*,-19%,21*,-6%,-10%,-14%
O=C(NC(=S)Nc1ccc(N2CCOCC2)cc1)c1ccccc1,42,3%,16,3%,-17%,1%
O=C(NCCCN1CCOCC1)c1cc(-c2cccs2)on1,160*,7%,42*,2%,11%,3%
O=C(N/N=C/c1ccc(O)cc1)c1ccc(NC(=O)c2ccccc2Br)cc1,-13,0%,-2,-7%,3%,-1%
Cc1cccc(C)c1NC(=O)CN(C)C(=O)/C=C/c1cccs1,-3,4%,0,0%,1%,0%
O=C(Cn1nnc(-c2ccccc2Cl)n1)Nc1ccc(Br)cc1,/,/,/,-5%,/,/
Cc1ccc2c(c1)c1c(c(=O)n(-c3cccc(Cl)c3)c(=O)n1CC(=O)c1ccc(Cl)cc1)n2C,/,/,/,-10%,/,/
COc1ccc(C(=O)CNc2ccc(C)cc2C)cc1,29,-17%,25*,5%,3%,7%
O=C(c1ccc(Cl)cc1)C1CCCN(Cc2ccon2)C1 (centres undefined),-5,-6%,-1,4%,1%,-1%
O=C(Cn1nnnc1-c1ccccc1F)Nc1ccc(F)c(F)c1,/,/,/,-3%,/,/
COc1ccc(N/N=C(\C#N)C(=N)N2CCCCC2)cc1,68*,-7%,43*,-1%,-28%,1%
Nc1ccc(-c2nc3ccc(-c4nc5ccccc5o4)cc3[nH]2)cc1,39,3%,28*,2%,5%,6%
O=S(=O)(c1ccc(N2CCCC2)cc1)C(F)(F)F,72*,1%,28*,1%,-12%,-1%
SMILES,Shiga inhibitor,RE007 growth inh,Cycloheximide cs,TbPYK inhibitor,Giardia FBPA inh,LmPK inh
COc1ccc(CCNC(=O)c2ccc3c(c2)CCN3S(=O)(=O)c2ccc(C)cc2)cc1,/,/,/,3%,/,/
CCOc1ccc(C2C(C(=O)c3ccco3)=C(O)C(=O)N2CCCn2ccnc2)cc1 (centres undefined),+,-1%,33*,-6%,-21%,-3%
c1ccc2[nH]c(CSc3nnc(-c4ccncc4)o3)nc2c1,-8,-9%,8,0%,-5%,-2%
Cc1ccc(NC(=O)Cn2c(-c3nonc3N)nc3ccccc32)cc1C,/,/,/,-1%,/,/
O=C(Cn1c(=O)n(Cc2nc(-c3ccccc3)no2)c(=O)c2cc3c(cc21)OCO3)Nc1ccc(Cl)cc1,/,/,/,-1%,/,/
COC(=O)c1ccc(CCc2cc(O)c(Br)cc2O)cc1,/,11µM*,/,?,/,/
CCCOc1ccc(N2C(=O)CC(SCCc3nc4ccccc4[nH]3)C2=O)cc1 (centres undefined),-10,-11%,-1,-10%,-7%,-9%
Cc1ccc(-c2nn(-c3ccccc3)cc2C=O)o1,112*,?,51*,-6%,-23%,-1%
O=C(NC(=S)Nc1ccc(CN2CCOCC2)cc1)c1ccco1,34*,4%,31*,-4%,-10%,3%
Cc1cc(=O)oc(C)c1C(=O)NCc1ccco1,14,-6%,-4,0%,-13%,3%
O=C(Cc1ccccc1)Nc1sc2c(c1C(=O)Nc1cccc(Cl)c1)CCCC2,20,/,16,/,/,/
CC1CCCN(c2ccc(C(=O)NCc3ccccc3)cn2)C1 (centres undefined),104*,2%,31*,-1%,1%,-5%
Cc1ccc(NC(=O)COC(=O)C2CC2(Cl)Cl)cc1C (centres undefined),60,3%,31*,5%,-14%,-1%
CCN(CC)C(=S)SCC(=O)c1ccc(Br)cc1,167*,1%,107*,3%,-4%,0%
CN1CCc2cc(O)cc3c2C1Cc1ccc(O)c(O)c1-3 (centres undefined),/,/,/,/,14µM*,/
CC(=O)Nc1ccc(/C(C)=N/NC(=O)c2ccncc2)cc1,39,7%,12,7%,-3%,4%
N/C(=N\N=C\c1ccc(Cl)cc1)N/N=C/c1ccc(Cl)cc1,/,/,/,-5%,/,/
O=C(CSCc1ccc(Cl)cc1)c1ccco1,73,/,21*,/,-6%,-4%
CCNC(=S)N/N=C/c1ccccc1[N+](=O)[O-],9,-19%,-1,3%,-18%,-1%
COc1cccc(CNC(=O)c2ccc(C(=O)NCc3cccc(OC)c3)cc2)c1,-30,-14%,-2,9%,/,-9%
COc1ccc(OC)c(-c2cc(C(=O)NCCCn3ccnc3)no2)c1,20,-8%,-5,1%,-3%,-6%
Cc1ccc(S(=O)(=O)N2CCC[C@H]2C(=O)NC2CCCCC2)cc1,/,-5%,/,-14%,/,/
O=C(COc1ccccc1)NC1CCCCCCC1,44*,33%,28*,2%,/,3%
CC(C)(C)c1ccc(C(=O)NNC(=O)c2cccc(Br)c2)cc1,27,17%,16*,-5%,-10%,0%
Cc1cc(C)n2c(NC3CCCCC3)c(CC(C)C)nc2n1,/,?,/,-3%,/,/
O=C(Nc1nc2ccccc2[nH]1)c1ccccc1,37,?,17*,-22%,-11%,16µM*
O=C(NCC1CCCO1)c1ccc2c(c1)OCO2 (centres undefined),27,-5%,10,-3%,0%,3%
